PubChem BioAssay AID430 (Sanford-Burnham Center for Chemical Genomics, 2006)
The campaign covered roughly 63,000 compounds. About 1,100 (1.7%) were called active. This excerpt belongs to a sample that is enriched for actives. Measured potencies and affinities stand elsewhere. Unmarked numbers belong to inactive results. No stated cut-off is given here; in the data, active means cytotoxicity above about 50%; inactive means the rest.

Experiment: HPDE-C7 pancreatic duct cell viability loss – fluorescence, HTS (AID 430);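 further: cells exposed to compound for 48 hours before viability readout; 0% = vehicle and 100% = reference cytotoxic drug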
Conditions: HPDE-C7 pancreatic duct cells viability, at 10 µM, active compounds read high

Compound	cytotoxicity
Cc1cccn2c(=O)c3cc(C(=O)N4CCN(C(=O)c5ccco5)CC4)n(C)c3nc12	3.5%
Clc1ccccc1Cn1nnc2c(N3CCCC3)ncnc21	5%
CCOc1ccc(S(=O)(=O)n2cnc3cc(C)c(C)cc32)cc1	8.7%
Cc1ccc(/C(O)=C2\C(=O)C(=O)N(CC(C)O)C2c2ccc(N(C)C)cc2)cc1 (configuration not stated)	0%
CC(NC(=O)Nc1nccs1)(C(F)(F)F)C(F)(F)F	-4.1%
Cc1ccc(S(=O)(=O)C(C#N)c2nc3ccccc3nc2N2CCCC2)cc1 (configuration not stated)	23.3%
CCN(CCO)C(=O)C12CCC(C)(C(=O)C1)C2(C)C (configuration not stated)	5.2%
O=C(Nc1ccc2oc(-c3ccccc3)nc2c1)c1ccc2c(c1)OCCO2	13.4%
COc1ccc(C(=O)N(Cc2nc(-c3ccc(C)cc3)no2)C2CCCCC2)cc1OC	9.2%
CCSc1nc2c(c(=O)[nH]1)C(c1cccnc1)C(C(=O)OC)=C(C)N2 (configuration not stated)	-19%
COc1ccccc1NC(=O)CN1CCC(n2nnc3cc(F)ccc32)CC1	-8.8%
N#Cc1nc(-c2ccc(OCc3ccccc3)cc2)oc1N1CCOCC1	14.5%
Cc1ccccc1-n1nc2c(c1NC(=O)COc1ccc(Cl)cc1)CS(=O)C2 (configuration not stated)	10%
CC(C)N1CC=C2C(C#N)=C(N)C(C#N)(C#N)C(c3ccccc3)C2C1 (configuration not stated)	12.8%
O=C(CCc1nc2ccccc2[nH]1)Nc1ccc2c(c1)OCO2	5.9%
CCOC(=O)CN1C(=O)COc2ccc(Cl)cc21	-8.8%
CCCCS(=O)(=O)C(=C1Nc2ccccc2N1)S(=O)(=O)CCCC	-0.6%
CC(=O)c1cccc(NC(=O)C=C(C)C)c1	5.6%
CCc1nc(SCC(=O)N2CCCc3ccccc32)c2c(=O)n(C)c(=O)n(C)c2n1	-9%
CCOc1ccc(-c2noc(-c3cccnc3)n2)cc1OC	0.1%
Cc1ccc(Cl)cc1N1CCN(Cc2nc3c(c(=O)[nH]c(=O)n3C)n2Cc2ccccc2F)CC1	112% (active)

Compound	cytotoxicity
Cc1ccc2nc3c(cc2c1)CN(Cc1ccco1)C(=NCC1CCCO1)S3 (configuration not stated)	-19.9%
CC1CC(C)CN(S(=O)(=O)c2ccc(C(=O)Nc3nnc(-c4cccs4)o3)cc2)C1 (configuration not stated)	69.8% (active)
Oc1cccc2ccc(Nc3ccccn3)nc12	119% (active)
Cn1c(C(=O)N2CCN(c3ccc(Cl)cc3)CC2)cc2c(=O)n(C)c3ccccc3c21	6.6%
Cc1ccc(S(=O)(=O)Nc2ccc(NC(=O)CN3CCCCC3)cc2)cc1	-3%
CCCc1nc2sc3c(c2c(=O)n1N)CCC3	3%
CC(=O)NC(C)C(=O)OCC(=O)c1ccc(Cl)s1 (configuration not stated)	-1.2%
Cc1cc(NC(=O)COC(=O)c2ccc(S(=O)(=O)N3CCCc4ccccc43)cc2)no1	58.6% (active)
CCCSc1nnc2n(C)c(=O)c3c4c(sc3n12)CCC4	4.3%
CCOCCCNC(=O)C(NC(=O)c1ccc(=O)[nH]c1)c1ccccc1 (configuration not stated)	2.7%
CC(C)NC(=O)c1ccccc1NC(=O)CCS(=O)(=O)Cc1ccccc1	-16.4%
CCCc1[nH]nc2c1C(c1ccncc1)C(C#N)=C(N)O2 (configuration not stated)	6.1%
O=C(Nc1ccccc1Cl)N1CCN(c2ccc3nnc(-c4ccc(F)cc4)n3n2)CC1	17.7%
COc1ccccc1NC(=O)C1=C(C)Nc2ncnn2C1c1cccs1 (configuration not stated)	3.3%
COC(=O)C1=C(C)NC(=O)CC1c1cccc(Cl)c1Cl (configuration not stated)	-12.9%
CCCCCCn1c(SCC(=O)OC)nc2c1c(=O)[nH]c(=O)n2C	3.9%
CC1(C)Cc2c(sc3c2c(=N)n(Cc2ccco2)c(=O)n3CC(=O)Nc2ccccc2)CO1	5.3%
CCN(CC)c1ccc2c(c1)C(=O)N(C)C2=O	11.6%
C/C=C(/C(=C/C)c1ccc(O)cc1)c1ccc(O)cc1	106% (active)
Cn1c(-c2ccc(F)cc2)cnc1NCc1ccccc1	-16.5%
Cc1[nH]nc(-c2ccc(O)cc2O)c1-c1ccc(Cl)cc1	60.1% (active)

Compound	cytotoxicity
Cc1nc(CNS(=O)(=O)c2ccc3c(c2)CCCC3)cs1	-11.4%
CN(C)CC(C(=O)c1ccccc1)c1ccccc1 (configuration not stated)	103% (active)
O=C(OCc1ccc(F)cc1Cl)c1ccccn1	4.8%
O=C(O)CCC(=O)N1CCc2cc(S(=O)(=O)N3CCN(c4ccc(F)cc4)CC3)ccc21	3.1%
O=C(CC1SC(=Nc2ccccc2)N(CCCCO)C1=O)NCc1ccccc1 (configuration not stated)	-10.8%
Cc1cc(N2CCN(C(=O)c3ccco3)CC2)n2nc(C)c(-c3ccccc3)c2n1	7.9%
Cc1csc(SCc2nnc(-c3ccccc3Br)o2)n1	-11.9%
CCOC(=O)Cc1nnc(NC(=O)CSc2nnc3c4ccccc4n(C(C)C)c3n2)s1	-15%
C=CCn1c(-c2cc(OC)c(OC)c(OC)c2)n[nH]c1=S	-1.6%
Cc1cccc2cc3c(N)c(C(=O)N4CCOCC4)sc3nc12	67.6% (active)
CCc1cc2c(N3CCCCC3)ncnc2s1	-21.8%
N#C/C(C(=O)NCc1ccccc1)=C1\SC(CCO)C(=O)N1c1ccccc1 (configuration not stated)	10.7%
Cc1c2c(nc3nc4ccccc4n13)CC(C)(C)CC2=O	0.8%
COc1cccc(N2CC(O)=C(c3nc4ccccc4c(=O)[nH]3)C2=N)c1	54.2% (active)
CN1CCN(c2nc(-c3cccnc3)nc3ccccc23)CC1	-0.2%
Cc1nc2ccc(F)cc2cc1C(=O)NCC1CCCO1 (configuration not stated)	14.8%
O=c1oc(-c2cc3ccccc3o2)nc2sc3c(c12)CCCC3	51.3% (active)
COCCSc1nnc(NS(=O)(=O)Cc2ccccc2)s1	-1.4%
CCCCSCCCNC(=O)CS(=O)Cc1nc(-c2cccc(C)c2)oc1C (configuration not stated)	-17.4%
O=C(Nc1ccc(Cl)cn1)c1cccc(F)c1	53.4% (active)
